Test results from PubChem BioAssay (NCATS).
Results filed as inconclusive are left out. Values without a mark were called inactive. The source made the active and inactive calls. Calls follow the shape of the dose curve; as a rule, active = well fitted cell-killing curve with a large enough effect; inconclusive = small, poorly fitted or top-dose-only effect, or effect the other way; inactive = no such curve, though single readings can be large or run the other way.

Columns and labels:
[1] = Quantitative High-Throughput drug screen in 47 multiple myeloma cell lines against the NCATS MIPE library collection: KMS28PE_JCRB cell viability assay (AID 1918983); also: nearly all actives have a fitted effect of over 35% in size
Outline: (§1)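 Inhibition of viability over 48 h was scored by ATP content (CellTiter-Glo) in 500-cell wells. Zero and full viability were defined by media-only and DMSO-only wells.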

[2] = Quantitative High-Throughput drug screen in 47 multiple myeloma cell lines against the NCATS MIPE library collection: KMS34_JCRB cell viability assay (AID 1918985); also: nearly all actives have a fitted effect of over 40% in size
Outline: as §1

[3] = Quantitative High-Throughput drug screen in 47 multiple myeloma cell lines against the NCATS MIPE library collection: OCIMY7_PLB cell viability assay (AID 1918987); also: nearly all actives have a fitted effect of over 65% in size
Outline: as §1

[4] = Quantitative High-Throughput drug screen in 47 multiple myeloma cell lines against the NCATS MIPE library collection: OCIMY5_PLB cell viability assay (AID 1918988); also: nearly all actives have a fitted effect of over 65% in size
Outline: as §1

[5] = Quantitative High-Throughput drug screen in 47 multiple myeloma cell lines against the NCATS MIPE library collection: OPM1_PLB cell viability assay (AID 1918989); also: nearly all actives have a fitted effect of over 40% in size
Outline: as §1

[6] = Quantitative High-Throughput drug screen in 47 multiple myeloma cell lines against the NCATS MIPE library collection: SKMM1_PLB cell viability assay (AID 1919863); details: SKMM1 myeloma viability, CellTiter-Glo ATP, 48 h; viability: stronger effect = lower value; also: nearly all actives have a fitted effect of over 35% in size; as to viability: series mostly up to about 46 µM
Outline: as §1

[7] = Quantitative High-Throughput drug screen in 47 multiple myeloma cell lines against the NCATS MIPE library collection: XG6_PLB cell viability assay (AID 1919865); also: nearly all actives have a fitted effect of over 40% in size
Outline: as §1

[8] = Quantitative High-Throughput drug screen in 47 multiple myeloma cell lines against the NCATS MIPE library collection: U266_ATCC cell viability assay (AID 1919864); also: nearly all actives have a fitted effect of over 35% in size
Outline: as §1
Potency is read from the fitted curve at half-maximal effect.

## COc1ccc(C(=O)CC2(O)C(=O)Nc3c(Cl)ccc(Cl)c32)cc1 (centres undefined)
[1]
  Potency: 3.72 µM (active)
[2]
  Potency: 2.96 µM (active)
[3]
  Potency: 0.526 µM (active)
[4]
  Potency: 1.87 µM (active)
[5]
  Potency: 9.35 µM (active)
[6]
  Potency: 1.18 µM (active)
[7]
  Potency: 0.833 µM (active)

## CC1=C(CO)C(=O)O[C@@H]([C@@H](C)[C@H]2CC[C@H]3[C@@H]4C[C@H]5O[C@]56[C@@H](O)C=CC(=O)[C@]6(C)[C@@H]4CC[C@]23C)C1
[1]
  Potency: 0.264 µM (active)
[2]
  Potency: 0.118 µM (active)
[3]
  Potency: 0.105 µM (active)
[4]
  Potency: 0.132 µM (active)
[5]
  Potency: 0.132 µM (active)
[6]
  Potency: 0.296 µM (active)
[8]
  Potency: 0.264 µM (active)
[7]
  Potency: 0.469 µM (active)

## CC1COC2(CCN(c3nc(=O)c4cc(C(F)(F)F)cc([N+](=O)[O-])c4s3)CC2)O1 (centres undefined)
[1]
  Potency: inactive
[2]
  Potency: inactive
[5]
  Potency: inactive
[6]
  viability: 134%
[7]
  Potency: inactive

## COc1cc(C(=O)N2CCC(N3CCN(C)CC3)CC2)ccc1Nc1ncc2c(n1)N(C)c1ccccc1C(=O)N2C
[1]
  Potency: 3.32 µM (active)
[2]
  Potency: 2.64 µM (active)
[3]
  Potency: 2.96 µM (active)
[4]
  Potency: 2.09 µM (active)
[5]
  Potency: 1.87 µM (active)
[7]
  Potency: 5.26 µM (active)

## Nc1nc(-c2nn(Cc3ccccc3F)c3ncccc23)nc(N)c1N1CCOCC1
[1]
  Potency: inactive
[2]
  Potency: inactive
[4]
  Potency: inactive
[6]
  viability: 84.5%

## CCCCCN(CCC12CC3CC(CC(C3)C1)C2)C(=O)NCCCc1ccncc1
[1]
  Potency: 20.9 µM (active)
[3]
  Potency: 16.6 µM (active)
[4]
  Potency: 14.8 µM (active)
[6]
  Potency: 23.5 µM (active)

## NC1(Cc2ccc(Cl)cc2)CCN(c2ncnc3[nH]ccc23)CC1
[1]
  Potency: 5.26 µM (active)
[2]
  Potency: 7.43 µM (active)
[3]
  Potency: 5.9 µM (active)
[4]
  Potency: 9.35 µM (active)
[5]
  Potency: 1.48 µM (active)
[8]
  Potency: 20.9 µM (active)
[7]
  Potency: 13.2 µM (active)

## Cc1cc(N2CCOCC2)cc2[nH]c(-c3c(NC[C@@H](O)c4cccc(Cl)c4)cc[nH]c3=O)nc12
[1]
  Potency: 0.332 µM (active)
[2]
  Potency: 0.469 µM (active)
[3]
  Potency: 0.105 µM (active)
[4]
  Potency: 1.66 µM (active)
[5]
  Potency: 0.469 µM (active)
[8]
  Potency: 2.64 µM (active)
[7]
  Potency: 0.0833 µM (active)

## Cc1cc(Nc2cc(N3CCN(C)CC3)nc(Sc3ccc(NC(=O)C4CC4)cc3)n2)n[nH]1
[1]
  Potency: 11.8 µM (active)
[2]
  Potency: 14.8 µM (active)
[3]
  Potency: 0.296 µM (active)
[4]
  Potency: 5.26 µM (active)
[5]
  Potency: 5.9 µM (active)
[8]
  Potency: 16.6 µM (active)
[7]
  Potency: 13.2 µM (active)

## Cc1c(CN2CCN(S(C)(=O)=O)CC2)sc2c(N3CCOCC3)nc(-c3cnc(N)nc3)nc12
[1]
  Potency: 0.0209 µM (active)
[2]
  Potency: 0.0372 µM (active)
[3]
  Potency: 0.132 µM (active)
[5]
  Potency: 0.0662 µM (active)
[7]
  Potency: 0.0662 µM (active)

## O=C(O)[C@H](Cc1c[nH]c2ccccc12)N1C(=O)c2ccccc2C1=O
[1]
  Potency: inactive
[2]
  Potency: inactive
[3]
  Potency: 30.3 µM (active)
[5]
  Potency: inactive

## Clc1cccc(-n2nnnc2NCc2ccccc2Oc2ccccn2)c1Cl
[1]
  Potency: inactive
[2]
  Potency: inactive
[5]
  Potency: inactive
[6]
  viability: 120%

## CC[C@@H]1C(=O)N(C)c2cnc(Nc3ccc(C(=O)NC4CCN(C)CC4)cc3OC)nc2N1C1CCCC1
[1]
  Potency: 0.0743 µM (active)
[2]
  Potency: 0.187 µM (active)
[5]
  Potency: 0.0935 µM (active)
[8]
  Potency: 23.5 µM (active)

## c1nc2nc(Nc3ccc(N4CCOCC4)cc3)nc(NC3CCCCC3)c2[nH]1
[1]
  Potency: 16.6 µM (active)
[2]
  Potency: 5.26 µM (active)
[3]
  Potency: 3.32 µM (active)
[4]
  Potency: 18.7 µM (active)
[5]
  Potency: 4.69 µM (active)
[8]
  Potency: 16.6 µM (active)
[7]
  Potency: 2.09 µM (active)

## CN(C)CCCN=c1c2ccccc2n(C)c2[nH]c(=O)n(C)c(=O)c12
[1]
  Potency: 16.6 µM (active)
[2]
  Potency: 18.7 µM (active)
[4]
  Potency: 18.7 µM (active)
[5]
  Potency: 6.62 µM (active)
[6]
  Potency: 14.8 µM (active)
[8]
  Potency: 8.33 µM (active)
[7]
  Potency: 5.9 µM (active)

## CC(C)c1noc(N2CCC(COc3ccc(-c4ccc(S(C)(=O)=O)cc4)nc3)CC2)n1
[1]
  Potency: 16.6 µM (active)
[2]
  Potency: inactive
[4]
  Potency: 8.33 µM (active)
[5]
  Potency: inactive
[8]
  Potency: inactive
[7]
  Potency: 3.72 µM (active)

## CC(O)C1C(=O)N2C(C(=O)O)=C(SC3CNC(C(=O)N(C)C)C3)C(C)C12 (centres undefined)
[1]
  Potency: inactive
[2]
  Potency: inactive
[4]
  Potency: inactive
[5]
  Potency: inactive
[7]
  Potency: inactive

## CCCCN1CCC(CNC(=O)c2c3n(c4ccccc24)CCCO3)CC1
[1]
  Potency: 23.5 µM (active)
[3]
  Potency: 3.72 µM (active)
[4]
  Potency: 3.32 µM (active)
[5]
  Potency: 23.5 µM (active)
[6]
  Potency: 16.6 µM (active)
[8]
  Potency: 4.69 µM (active)
[7]
  Potency: 0.833 µM (active)

## COc1c(N2C[C@@H]3CCCN[C@H]3C2)c(F)cc2c(=O)c(C(=O)O)cn(C3CC3)c12
[1]
  Potency: inactive
[2]
  Potency: 9.35 µM (active)
[5]
  Potency: inactive

## CC(=O)Nc1sc2c(c1-c1nc3ccccc3s1)CNC2
[1]
  Potency: 20.9 µM (active)
[2]
  Potency: 6.62 µM (active)
[4]
  Potency: 16.6 µM (active)
[5]
  Potency: 18.7 µM (active)
[8]
  Potency: 16.6 µM (active)
[7]
  Potency: 9.35 µM (active)

## Cn1c2cc(S(C)=O)sc2c2cnn(Cc3cccc(N)c3)c(=O)c21 (centres undefined)
[1]
  Potency: inactive
[2]
  Potency: inactive
[5]
  Potency: inactive
[6]
  viability: 114%
[8]
  Potency: inactive
[7]
  Potency: inactive
